In all, about 410,000 compounds went through this assay and about 5,000 (1.2%) were called active. Another 13% or so got no clear call; they are omitted. Calls follow the shape of the dose curve; as a rule, active = well fitted inhibition curve with a large enough effect; inconclusive = small, poorly fitted or top-dose-only effect; inactive = no such curve, though single readings can be large or run the other way. The entries come from a sample that favours actives as a whole. Entries that show only a call come without a potency.
Potency is read from the fitted curve at half-maximal effect.

The nature of the experiment: qHTS for Inhibitors of TGF-b. Also: nearly all actives have a fitted effect of over 65% in size. The note with it: HepG2 CAGA-GFP TGF-b/SMAD3 reporter, GFP fluorescence, 18 h, TGF-beta stimulated, 500 pg/mL final; series mostly up to 46.1 µM. The source says: TGF-b is a main component in the TGF-b signaling pathway which plays diverse roles in cellular and development pathways. TGF-b is the mediated by the transcription factors Smads. Although the Smad-dependent pathway is the primary canonical TGF-b signaling node, TGF-b1 can also activate alternative signaling pathways, including those involving MAPK (ERK, JNK and p38). This interaction may mediate or enhance Smad-dependent responses, or can exert Smad-independent effects. The complexity of this signaling cascade allows the TGF-b superfamily to perform unique, overlapping or redundant functions. We believe that targeting the TGF-beta pathway at the Smad-transcription factor level may eliminate the consequences of disrupting the entire pathway and offer specificity without affecting other signaling pathways. Smad3 is the primary transducer of TGF-b's signals and Smad3 regulates many functions attributed to TGF-b signaling. We hypothesize that Smad3 inhibitors will selectively eliminate Smad3-specific TGF-beta signals without undesired off-target effects. We aim to identify Smad3-small molecule antagonists using a quantitative high throughput screening (qHTS) approach.
A high-throughput assay was developed to screen the NIH Molecular Libraries Small Molecule Repository (MLSMR). This is a cell based assay, where TGF-b is tagged with GFP. A counterscreen is run that looks at cytotoxicity (please see summary AID).
MH087449NIH Chemical Genomics Center [NCGC]
NIH Molecular Libraries Probe Centers Network [MLPCN]
Assay Submitter (PI): Sushil Rane, National Institute of […]
Suspensions of trypsinized HEPG2 CAGA-GFP cells were dispensed into white, tissue culture-treated, solid 1536-well plates at 5uL/well (1000 cells/well final concentration) in DMEM medium supplemented with 1% FBS. Plates were incubated at 37 degrees C for 2 hours, after which 23 nL of compounds or DMSO were delivered to each well using a pin tool. One uL of recombinant TGF-beta in DMEM (1% FBS) was then dispensed (500 pg/mL final concentration), and plates were incubated at 37 degrees C for 18 hours. The plates were measured on an Acumen eX3 Explorer plate reader for GFP fluorescence (ex488/em500-530). GFP values were calculated by determining the mean GFP fluorescence of individual cells, and compiling these values for each well to determine a total well GFP signal. The %Activity was determined from the corrected fluorescence values. A titration of the known TGF-B inhibitor SB431542 was included to monitor plate performance, while unstimulated HEPG2 (-TGF-B) control wells were used to normalize %Activity of identified inhibitors; unstimulated wells corresponded to 100%Activity (full inhibition), while stimulated cell controls (+DMSO) were used to normalize 0%Activity (no inhibition).
Concentration-response curves were fitted to the signals arising from the resulting fluorescence. The concentration-effect curves were then classified based on curve quality (r2), response magnitude and degree of measured activity, and compounds were subsequently categorized based on their curve class.
Background: In qHTS, concentration-response curves come from the screen itself.
For the compound `CC1(C(=O)Nc2cccc3c2CCCC3)CCN1C(=O)C1(c2ccccc2)CC1` (stereo not given), the Potency entry is “inactive”.
To `Cc1ccccc1C(=O)Nc1nnc(S(=O)(=O)N(C)c2ccc(Cl)cc2)s1` belongs 8.91 µM (active).
As for `COc1ccc(CCNC(=O)c2cc(=O)c3c(C)cc(C)cc3o2)cc1OC`, the Potency entry was “inactive”.
As for `CCC1(C)CC(=O)c2c(ccc3oc(C(=O)Nc4ccc(C(C)=O)cc4)c(C)c23)O1` (stereo not given), the Potency entry was “inactive”.
As for `COc1ccc(-c2nc(CN3CCC(C(=O)NCCN(CC(C)C)CC(C)C)CC3)c(C)o2)cc1OC`, the Potency result was “inactive”.
In the case of `Cc1nnc(SC(C(=O)c2ccccc2)c2ccccc2)[nH]c1=O` (stereo not given), the Potency result was “inactive”.
For `CC(C)c1cc(C(=O)NC2CCCCCC2)c2ccccc2n1`, the Potency result is “inactive”.
`COc1ccc(-c2nc3sc(CCNC(=O)C(C)(C)C)c(C)n3n2)cc1`: the Potency entry was “inactive”.
Consider `COc1ccc(-c2nc(CN3CCC(C(=O)NCc4ccccc4)CC3)c(C)o2)cc1OC`, for which the Potency entry is “inactive”.
As to `COc1ccc(-c2onc(C)c2-c2ccc3c(c2)OCCO3)c(O)c1`, the Potency is 15.8 µM (active).
On to `Cc1cccc(CSc2nc3ccncc3n2Cc2ccc(C(=O)O)cc2)c1`, for which the Potency entry is “inactive”.
For the compound `O=C(CCl)N(Cc1cccc([N+](=O)[O-])c1)c1cccc(Cl)c1`, the Potency was 11.2 µM (active).
Consider `CC(=O)c1cccc(NC(=S)N2CCCC2)c1`, for which the Potency result was “inactive”.
The entry for `O=S(=O)(Nc1ccccc1Cl)c1cccc2nsnc12` is “inactive”; for `CCc1nn(CC(=O)Nc2cc(C)cc(C)c2)c(=O)c2cc3sccc3n12` it is “inactive”; for `Cc1cc(-c2ccc(C)c(S(=O)(=O)N3c4ccccc4CC3C)c2)on1` (stereo not given) it is “inactive”.
Take `COc1ccc(NC(=S)NC2CCS(=O)(=O)C2)cc1` (stereo not given): the Potency entry is “inactive”.
Turning to `COc1ccc2c(c1)Cc1sc(NC(=O)c3ccccc3Br)nc1-2`, the Potency was 7.08 µM (active).
Consider `CCCCCCCCNS(=O)(=O)CCNC1CCCCC1`, for which the Potency is 17.8 µM (active).
The entry for `Cc1ccccc1CNC(=O)CSc1nnc(C)c2c(C)n(-c3ccccc3)nc12` is “inactive”.
Consider `CCc1cc2c(cc(C(=O)OC)n2Cc2nc(-c3ccc(C)cc3)oc2C)s1`, for which the Potency entry is “inactive”.
Turning to `CN1C(=O)c2ccc(C(=O)Nc3ccc(Br)cn3)cc2C1=O`, the Potency entry is “inactive”.
Consider `Cc1ccc(C(=O)Nc2ccc(OCc3cc(=O)n4c5c(sc4n3)CCCC5)cc2)cc1`, for which the Potency entry is “inactive”.
The entry for `O=C(Nc1cc(C(F)(F)F)ccc1Cl)c1ccc2c(c1)CCN2S(=O)(=O)c1ccccc1` is “inactive”; for `O=C(NCCCO)C(=O)Nc1c2c(nn1-c1ccc(F)cc1)CSC2` it is “inactive”; for `CCOCCn1ccc2c(OCC(=O)NCc3ccc(C)cc3)cccc2c1=O` it is “inactive”.
Turning to `COc1ccccc1CNS(=O)(=O)c1ccc2c(c1)NC(=O)CS2`, the Potency entry was “inactive”.
As for `CCN(C(=O)Cn1cc(S(=O)(=O)N2CCN(c3ccccc3F)CC2)c2ccccc2c1=O)c1ccc(C)c(C)c1`, the Potency result is “inactive”.
As for `O=C(Nc1ccccn1)C1CCN(S(=O)(=O)c2ccccc2)CC1`, the Potency result was “inactive”.
On to `Cc1ccc(CN2CCC(CNC(=O)c3cnn(-c4ccc(C)cc4)c3C3CCN(C(=O)OC(C)(C)C)CC3)CC2)cc1`, for which the Potency entry is “inactive”.
The entry for `Cc1ccc(CSc2nc3cccnc3n2Cc2ccc(C(=O)NC3CC3)cc2)cc1` is “inactive”; for `CCOc1ccc(CNC(=O)CCc2c(C)nn(-c3ccc(N4CCCCC4)nn3)c2C)cc1` it is “inactive”; for `COc1cc(C(=O)N2CCC(c3ccncc3)CC2)cc(OC)c1OC` it is “inactive”.
Turning to `COc1cccc(CNC(=O)c2cc(=O)[nH]c3ccc(S(=O)(=O)N4CCCCC4)cc23)c1`, the Potency entry is “inactive”.
To `CNc1nc(Nc2ccc(C)c(Cl)c2)nc(N)c1[N+](=O)[O-]` belongs 11.2 µM (active); to `COCCN(CCOC)S(=O)(=O)c1ccc(C(=O)Nc2nc3c(s2)CCc2ccccc2-3)cc1`, “inactive”.
With `CCc1ccc(C(CNc2nc(C(F)(F)F)nc3ccccc23)N(C)C)cc1` (stereo not given), the Potency is 11.2 µM (active).
For the compound `Clc1cccc(N=C2NN=C(c3ccc4c(c3)OCCO4)CS2)c1`, the Potency is 10 µM (active).
Consider `CN(C)C(=O)c1nc2ccc(Cl)cn2c1CNCc1cccc(OC(F)(F)F)c1`, for which the Potency result is “inactive”.
Consider `C[C@@H](CN1CCC[C@H]1CN1C(N)=NC[C@@H]1Cc1ccccc1)N1C[C@@H](Cc2ccccc2)N(CCCC2CCCC2)C1=N`, for which the Potency entry was “inactive”.
As for `Clc1cccc[n+]1CCCC[n+]1ccccc1Cl`, the Potency result was “inactive”.
For `COc1ccccc1NC(=O)CC(NCCN(C)C)C(=O)O` (stereo not given), the Potency result is “inactive”.
On to `O=C1/C(=C\c2ccc([N+](=O)[O-])cc2)CS(=O)(=O)C/C1=C/c1ccc([N+](=O)[O-])cc1`, for which the Potency was 6.31 µM (active).
Consider `Cc1ccc(C)n1NC(=O)c1ccc([N+](=O)[O-])cc1`, for which the Potency result is “inactive”.
With `CCc1cnc2c(c1SCC(=O)N1CCC(C)CC1)c(=O)n(C)c(=O)n2C`, the Potency result is “inactive”.
For `Cc1noc(C)c1S(=O)(=O)Nc1cc(C(F)(F)F)ccc1N1CCOCC1`, the Potency result is “inactive”.
On to `CCOC(=O)c1ccc(NC(=O)c2c(NCc3cccs3)sc3c2CCCC3)cc1`, for which the Potency result was “inactive”.
As to `CC(=O)c1ccc[n+](C(C)CCC(C)[n+]2cccc(C(C)=O)c2)c1` (stereo not given), the Potency result is “inactive”.
On to `CCCCN(C)CCCNC(=O)CN1N=C(c2ccc(OC)cc2)CCC1=O`, for which the Potency entry was “inactive”.
For `Cc1cccc(C(=O)Nc2nnc(S(=O)(=O)N3CCCCCC3)s2)c1`, the Potency result is “inactive”.

The record behind these values is PubChem BioAssay AID588855 (National Center for Advancing Translational Sciences (NCATS), 2011).
